Potency and affinity values are given separately.
biological target: NAD-dependent protein deacylase sirtuin-5, mitochondrial (Homo sapiens) (UniProt Q9NXA8); assay: blockers of sirtuin-5 peptide desuccinylation – biochemical, fluorescence imaging, cherry-pick, set 6, dose response (AID 720597); conditions: Purified SirT5, succinyl-peptide-AMC/trypsin fluorescence; series mostly up to 15 µM; activity change, negative = inhibition: at the top concentration;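 further: lower AMC signal can also come from blocking the trypsin step; 0% = median of neutral control wells and -100% = median of positive control wells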
Sequence (Q9NXA8 whole entry, looked up): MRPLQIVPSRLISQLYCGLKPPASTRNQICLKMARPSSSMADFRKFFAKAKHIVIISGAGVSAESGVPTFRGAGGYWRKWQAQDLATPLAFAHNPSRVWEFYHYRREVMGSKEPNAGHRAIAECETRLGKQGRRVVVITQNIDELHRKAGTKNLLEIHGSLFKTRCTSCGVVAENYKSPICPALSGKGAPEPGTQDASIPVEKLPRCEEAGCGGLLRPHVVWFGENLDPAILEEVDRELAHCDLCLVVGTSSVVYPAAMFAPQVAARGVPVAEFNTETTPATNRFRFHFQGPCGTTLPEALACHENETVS

Activity change, negative = inhibition, inactive:
O=C(C[C@@H]1C[C@H]2c3cc(NC(=O)C4CCC4)ccc3O[C@H]2[C@H](CO)O1)NCc1ccc(-c2ccccc2)cc1 -5.14%
COc1ccc(S(=O)(=O)N(C)C[C@@H]2OCCCC[C@@H](C)Oc3ccc(NS(=O)(=O)c4ccc(C)cc4)cc3C(=O)N([C@@H](C)CO)C[C@@H]2C)cc1 -14.6%
COc1ccc(NC(=O)N(C)C[C@@H]2Oc3ccc(NS(=O)(=O)c4ccc(F)cc4)cc3C(=O)N([C@@H](C)CO)C[C@H]2C)cc1 16.3% [at 16 µM]
Cc1ccccc1S(=O)(=O)N1CCCCN2[C@H](CO)[C@@H](c3ccc(-c4ccccc4)cc3)[C@H]2C1 -17.2%
CCCC#Cc1ccc2c(c1)O[C@@H](CN(C)C(=O)c1cnccn1)[C@@H](C)CN([C@@H](C)CO)S2(=O)=O -11.5%
C[C@H]1CN([C@@H](C)CO)C(=O)c2cc(NC(=O)C3CC3)ccc2O[C@H]1CN(C)S(=O)(=O)c1cn(C)cn1 -9.34%
C[C@@H]1CN([C@@H](C)CO)C(=O)Cc2cc(NS(=O)(=O)c3ccc(F)cc3)ccc2O[C@H]1CN(C)Cc1ccc(C(F)(F)F)cc1 -16.2%
CC(C)[C@@H](C)NC(=O)N(C)C[C@@H]1OCc2ccccc2-c2c(n(C)c3ccccc23)C(=O)N([C@@H](C)CO)C[C@@H]1C -18.6%
C/C=C/c1ccc([C@H]2[C@@H](CO)N(CC3CCCCC3)[C@@H]2CNC(C)C)cc1 -7.06% [at 16 µM]
C[C@H](CO)N1C[C@H](C)[C@H](CN(C)Cc2ccc(Cl)c(Cl)c2)Oc2ccc(NC(=O)CCCCCC(=O)Nc3ccccc3N)cc2C1=O -1.49%
Cc1noc(C)c1S(=O)(=O)Nc1ccc2c(c1)CC(=O)N([C@H](C)CO)C[C@H](C)[C@H](CN(C)Cc1ccncc1)O2 -7.37%
COc1ccccc1NC(=O)N1CC(=O)N2[C@H](CO)[C@@H](c3ccc(C#CC4CC4)cc3)[C@H]2C1 -19.2%
O=S(=O)(c1ccc(F)cc1)N1CCCCN2[C@H](CO)[C@H](c3ccc(C#CC4CCCC4)cc3)[C@@H]2C1 -22.7%
C[C@@H]1CN([C@@H](C)CO)S(=O)(=O)c2ccc(/C=C/c3ccccc3)cc2O[C@@H]1CN(C)C(=O)C1CC1 7.63%
CC(C)CC#Cc1ccc2c(c1)O[C@@H](CN(C)C(=O)NC1CCCC1)[C@H](C)CN([C@H](C)CO)S2(=O)=O -5.15%
C[C@@H]1CN([C@@H](C)CO)S(=O)(=O)c2ccc(C#Cc3ccccc3F)cc2O[C@@H]1CN(C)C(=O)c1ccc2c(c1)OCO2 -22.3%
COc1cccc(CNC(=O)C[C@H]2CC[C@H]3[C@H](COc4ccc(NS(=O)(=O)c5ccccc5F)cc4C(=O)N3C)O2)c1 2.21%
Cc1noc(C)c1S(=O)(=O)Nc1ccc2c(c1)C(=O)N([C@H](C)CO)C[C@@H](C)[C@@H](CN(C)Cc1ccc(C(F)(F)F)cc1)OCCCC[C@@H](C)O2 2.73%
Cc1ccc(S(=O)(=O)N(C)C[C@@H]2OCCCC[C@H](C)Oc3ccc(NS(=O)(=O)c4ccc(Cl)cc4)cc3C(=O)N([C@H](C)CO)C[C@@H]2C)cc1 -16.7%
CCCC(=O)Nc1ccc2c(c1)OC[C@@H](C)N(Cc1ccccc1)C[C@H](C)[C@H](OC)CN(C)C2=O -13%
C[C@@H]1CCCCO[C@H](CN(C)S(=O)(=O)c2ccc(Cl)cc2)[C@H](C)CN([C@H](C)CO)C(=O)c2cc(NS(=O)(=O)c3ccc(F)cc3)ccc2O1 -23.1%
C[C@@H]1CN([C@@H](C)CO)C(=O)c2cc(C#CCN(C)C)cnc2O[C@H]1CN(C)Cc1ccncc1 -23.3%
Cc1ccc(S(=O)(=O)N(C)C[C@H]2OCCCC[C@@H](C)Oc3ccc(NS(=O)(=O)c4ccc(Cl)cc4)cc3C(=O)N([C@H](C)CO)C[C@H]2C)cc1 -12.6%
C[C@@H]1CN([C@@H](C)CO)C(=O)c2ccccc2-c2ccccc2CO[C@H]1CN(C)Cc1ccccc1C(F)(F)F -23%
C[C@H](CO)N1C[C@H](C)[C@H](CN(C)S(=O)(=O)c2ccccc2F)Oc2cc(C#Cc3cccc(F)c3)ccc2S1(=O)=O 4.83%
C[C@@H]1CN([C@@H](C)CO)C(=O)c2cc(-c3cccc(F)c3)cnc2O[C@H]1CN(C)C -3.87%
C[C@@H]1CN([C@H](C)CO)C(=O)c2c(c3ccccc3n2C)-c2ccccc2CO[C@@H]1CN(C)Cc1cccc2c1OCCCO2 -2.67%
C[C@H](CO)N1C[C@H](C)[C@H](CN(C)Cc2ccc(Oc3ccccc3)cc2)Oc2ccc(NC(=O)Cc3ccccc3)cc2C1=O -9.54%
